# Reference: publication PMC5540273 (PLoS ONE, 2017)
# Read-outs that look alike come from different tables or passages of the source.
# How the values were obtained:
# AAK1 = settings: n = 1
# ABL1-nonphosphorylated = settings: concentration: 1 μM, replicates: in singlicate; n = 1
# ABL1-phosphorylated = settings: concentration: 1 μM, replicates: in singlicate; n = 1
# ABL2 = settings: concentration: 1 μM, replicates: in singlicate; n = 1
# ACVR1B = settings: concentration: 1 μM, replicates: in singlicate; n = 1
# ACVR1 = settings: concentration: 1 μM, replicates: in singlicate; n = 1
# ACVR2A = settings: concentration: 1 μM, replicates: in singlicate; n = 1
# ACVR2B = settings: concentration: 1 μM, replicates: in singlicate; n = 1
# ACVRL1 = settings: concentration: 1 μM, replicates: in singlicate; n = 1
# ADCK3 = system: T1, ADCK3; settings: concentration: 1 μM, replicates: in singlicate; n = 1
# T1 construct: gene CABC1
# ADCK4 = settings: concentration: 1 μM, replicates: in singlicate; n = 1
# AKT1 = settings: concentration: 1 μM, replicates: in singlicate; n = 1
# AKT2 = settings: concentration: 1 μM, replicates: in singlicate; n = 1
# AKT3 = settings: concentration: 1 μM, replicates: in singlicate; n = 1
# ALK = settings: concentration: 1 μM, replicates: in singlicate; n = 1
# AMPK-alpha1 = system: T2, AMPK-alpha1; settings: concentration: 1 μM, replicates: in singlicate; n = 1
# T2 construct: gene PRKAA1
# AMPK-alpha2 = system: T3, AMPK-alpha2; settings: concentration: 1 μM, replicates: in singlicate; n = 1
# T3 construct: gene PRKAA2
# ANKK1 = settings: concentration: 1 μM, replicates: in singlicate; n = 1
# ARK5 = system: T4, ARK5; settings: concentration: 1 μM, replicates: in singlicate; n = 1
# T4 construct: gene NUAK1
# ASK1 = system: T5, ASK1; settings: concentration: 1 μM, replicates: in singlicate; n = 1
# T5 construct: gene MAP3K5
# [1] = concentration: 1 μM, replicates: in singlicate
# 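Note: KINOMEscan kinase panel screen.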
structure (smiles),measurement,setting,value
CCCCc1nn2ncccc2c1-c1ccnc(Nc2ccc(N3CCN(C)CC3)cc2)n1 [GW684941],%Inh,AAK1; [1],21%
same,%Inh,ABL1-nonphosphorylated,95.8%
same,%Inh,ABL1-phosphorylated,98.8%
same,%Inh,ABL2,96.8%
same,%Inh,ACVR1B,67%
same,%Inh,ACVR1,89%
same,%Inh,ACVR2A,16%
same,%Inh,ACVR2B,35%
same,%Inh,ACVRL1,51%
same,%Inh,ADCK3,96.7%
same,%Inh,ADCK4,93.1%
same,%Inh,AKT1,0%
same,%Inh,AKT2,0%
same,%Inh,AKT3,0%
same,%Inh,ALK,72%
same,%Inh,AMPK-alpha1,5%
same,%Inh,AMPK-alpha2,9%
same,%Inh,ANKK1,0%
same,%Inh,ARK5,62%
same,%Inh,ASK1,0%
Cc1cccc(Nc2nc(N[C@H]3CCNC3)ncc2C(N)=O)c1.Cl [GSK2197149],%Inh,AAK1; 1 µM,75%
same,%Inh,ABL1-nonphosphorylated,40%
same,%Inh,ABL1-phosphorylated,66%
same,%Inh,ABL2,25%
same,%Inh,ACVR1B,0%
same,%Inh,ACVR1,0%
same,%Inh,ACVR2A,2%
same,%Inh,ACVR2B,7%
same,%Inh,ACVRL1,0%
same,%Inh,ADCK3,28%
same,%Inh,ADCK4,0%
same,%Inh,AKT1,0%
same,%Inh,AKT2,7%
same,%Inh,AKT3,0%
same,%Inh,ALK,47%
same,%Inh,AMPK-alpha1,22%
same,%Inh,AMPK-alpha2,33%
same,%Inh,ANKK1,79%
same,%Inh,ARK5,34%
same,%Inh,ASK1,0%
CN(C)Cc1ccc(-c2ccc3c(Nc4ccc(Oc5ccccn5)cc4)ccnc3c2)o1 [GW567148],%Inh,AAK1; [1],0%
same,%Inh,ABL1-nonphosphorylated,89%
same,%Inh,ABL1-phosphorylated,32%
same,%Inh,ABL2,18%
same,%Inh,ACVR1B,0%
same,%Inh,ACVR1,0%
same,%Inh,ACVR2A,0%
same,%Inh,ACVR2B,38%
same,%Inh,ACVRL1,0%
same,%Inh,ADCK3,0%
same,%Inh,ADCK4,0%
same,%Inh,AKT1,0%
same,%Inh,AKT2,0%
same,%Inh,AKT3,0%
same,%Inh,ALK,22%
same,%Inh,AMPK-alpha1,8%
same,%Inh,AMPK-alpha2,0%
same,%Inh,ANKK1,0%
same,%Inh,ARK5,18%
same,%Inh,ASK1,0%
c1ccc(-c2n[nH]cc2Nc2ccnc3ccccc23)nc1 [GW694077],%Inh,AAK1; [1],82%
same,%Inh,ABL1-nonphosphorylated,0%
same,%Inh,ABL1-phosphorylated,0%
same,%Inh,ABL2,0%
same,%Inh,ACVR1B,0%
same,%Inh,ACVR1,30%
same,%Inh,ACVR2A,0%
same,%Inh,ACVR2B,0%
same,%Inh,ACVRL1,0%
same,%Inh,ADCK3,3%
same,%Inh,ADCK4,51%
same,%Inh,AKT1,0%
same,%Inh,AKT2,2%
same,%Inh,AKT3,0%
same,%Inh,ALK,21%
same,%Inh,AMPK-alpha1,0%
same,%Inh,AMPK-alpha2,0%
same,%Inh,ANKK1,75%
same,%Inh,ARK5,0%
same,%Inh,ASK1,0%
